Compound activity as filed in PubChem BioAssay.
ATXN2 expr inh: reduces ATXN2 reporter expression in HEK-293 cells. HEK-293 ATXN2-luciferase reporter, luminescence, 24 h. Potency, µM (series often up to 57 µM), for the others: at the highest dose activity change, negative = inhibition, most hits filed as inhibitors. 360,000 tested, 0.72% active. AID 1745845; further: potency means the concentration at half of the fitted maximal effect; on the % scale 0 is the no-effect control and ±100 the full control effect; nearly all actives have a fitted effect of over 55% in size
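qHTS (up to 57 uM final) was run with 24 h compound exposure of reporter cells at 37 °C. Each well was multiplexed: SteadyGlo luminescence measured ATXN2-luciferase expression after a fluorogenic Gly-Phe-AFC viability readout (25 uM final).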
S2 tox: cell viability loss in ATXN counter-screen; S2 cells (HEK-293 line with an ATXN2-luciferase reporter) viability, CellTiter-Fluor protease fluorescence, 24 h; Potency, µM (series often up to 56.7 µM), hits mostly cytotoxic; 400,000 tested, 0.49% active; further: potency means the concentration at half of the fitted maximal effect; nearly all actives have a fitted effect of over 40% in size
MCF10A rerep: inducers of DNA re-replication in MCF 10A breast cells; MCF 10A DNA re-replication, Hoechst nuclear intensity, 48 h; Potency, µM (highest dose often 46.1 µM), for the others: at the highest dose activity, positive = re-replication, most hits filed as activators; 350,000 tested, 2.9% active; AID 624296; further: potency means the concentration at half of the fitted maximal effect; % of control where 0% means no effect; nearly all actives have a fitted effect of over 50% in size
SW480 rereplic: induces DNA re-replication in SW480 colon adenocarcinoma cells; 340,000 tested, 1.8% active; Potency, µM (highest dose often 46.1 µM), without a hit: at the highest dose re-replication activation, hits mostly activators; SW480 DNA re-replication, Hoechst DNA content imaging, 48 h; further: potency means the concentration at half of the fitted maximal effect; % of control where 0% means no effect; nearly all actives have a fitted effect of over 55% in size
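Compounds, transferred as 23 nL by pin tool, were incubated with cells for 48 hr; DNA content per nucleus was then quantified by Hoechst staining and fluorescence plate imaging.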
PINK1 modulator: PINK1 expression modulation; Potency, µM (doses to about 76.6 µM), without a hit: at the top dose activation (PINK1 increase), actives largely listed as activators; 410,000 tested, 0.2% active; AID 624263; PINK1 immunofluorescence, high-content cytometry, 24 h; active means well fitted activation curve with a large enough effect; inconclusive means small, poorly fitted or top-dose-only effect; cell line not stated here; further: potency means the concentration at half of the fitted maximal effect; % of control where 0% means no effect; nearly all actives have a fitted effect of over 65% in size
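PINK1 protein, normally rapidly degraded, was detected by immunofluorescence after 24 hour compound treatment of a stable cell line. Titration data (5 concentrations) came from laser-scanning cytometry, with CCCP-treated wells as controls.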
IL1B secr inh: inhibitors of inflammasome signaling (IL-1 beta secretion) | THP-1 LPS/ATP IL-1B secretion, AlphaLISA, 16 h; active compounds read low | 360,000 tested, 4.7% active | activity change, % at 57.5 µM; in the data active means activity change below about -50%; inconclusive means mostly about -30% to -49%; further: on the % scale 0 is the no-effect control and ±100 the full control effect
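THP-1 cells pretreated 1 hr with compounds (up to 57.5 uM final), then stimulated with LPS (250 ng/mL final) plus ATP (1.25 mM final); secreted IL-1B measured by AlphaLISA after 16 hr, decreased signal indicating inhibition.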
* hit, by the source's call; i = inactive; ? = inconclusive; . = not tested or not shown; [ ] = dose if it differs, or a comment. A selection: hits, their analogues and other compounds. The true share with any hit is near 7.1%. Unless noted, the call rests on the fitted dose curve; in most records, active means well fitted curve in the direction sought with a large enough effect; inconclusive means small, poorly fitted or top-dose-only effect, or another doubt; inactive means no such curve, though single readings can be large; an effect the other way counts as inactive or inconclusive.

SMILES | ATXN2 expr inh | S2 tox | MCF10A rerep | SW480 rereplic | PINK1 modulator | IL1B secr inh
Clc1ccc(CN2CCN(c3ncccn3)CC2)c(Cl)c1 | -21% | i | 23µM* | ? | 13% | -12
NC(c1csc(Nc2cc(Oc3ccccc3)ncn2)n1)C1CCCCC1 (centres undefined) | ? | ? | . | . | -1% | -27
COC(=O)c1ccc(NC(=O)CCn2cnnn2)cc1 | 2% | i | . | . | -1% | .
CCn1c2ccccc2c2cc([N+](=O)[O-])ccc21 | -7% | i | 13% | -99% | 3% | -2
COc1ccccc1COc1cccn2c(N(C)C(=O)CCC3CCCC3)c(C)nc12 | -3% | ? | . | . | ? | -21
O=C(c1ccc2c3c(cccc13)CC2)C1CCCN(Cc2cccnc2)C1 (centres undefined) | ? | ? | -3% | 0% | 1% | -78*
CCc1c(C)sc2nc3c(C(=O)N4CCOCC4)cc(C(=O)c4cc(F)ccc4O)cn3c(=O)c12 | -21% | ? | ? | -1%[1.84 µM] | 1% | -76*
COc1ccccc1Cn1ccn(Cc2ccc(C)cc2)c(=O)c1=O | . | . | . | . | 7% | .
O=c1/c(=C/c2ccc(O)c([N+](=O)[O-])c2)sc2nc3ccccc3n12 | 13% | i | 10% | -18% | -1% | 16
O=C(Cn1c(=O)oc2cc(S(=O)(=O)N3CCCCCC3)ccc21)Nc1cccc(C(F)(F)F)c1 | . | . | . | . | 4% | .
COc1ccc(-c2csc(NC(=O)CSCc3c(C)noc3C)n2)c(OC)c1 | -3% | i | 10% | 0% | 0% | -53*
COc1ccc(-c2nc(C)c(CCNS(=O)(=O)c3cc(C)c(C)cc3C)s2)cc1 | ? | ? | . | . | 2% | .
COC(=O)C1C=CC(OC2OC(COC(C)=O)C(OC(C)=O)C(OC(C)=O)C2OC(C)=O)n2c(=O)n(-c3ccccc3)c(=O)n21 (centres undefined) | ? | ? | 1.6µM* | ? | -2% | -10
C#CCOCCOCCOCCNc1nc(N2CCOCC2)nc(N2CCN(C(=O)CCCCCCCCCCNC(=O)[C@@H]([C@H](C)O)n3cc(C)nn3)CC2)n1 | -9% | i | -10% | 5% | 0% | 0
COc1cc(C(=O)N/N=C/c2ccc3c(c2)c2ccccc2n3C)ccc1O | -9% | ? | 13µM* | ? | 2% | i
CCOc1ccc(Br)cc1C(=O)N/N=C/c1cccc(C)n1 | . | i | 18µM* | -1% | 7% | 12
O=C1/C(=C/c2ccc(N3CCOCC3)o2)SC(=Nc2ccccc2)N1CCc1c[nH]c2ccccc12 | 18µM* | ? | ? | ? | ? | -99*
Cc1nc2c(-c3ccc(F)cc3)c(C)[nH]n2c(=O)c1Cl | -32% | i | 13% | 7.3µM* | 0% | 1
Cc1ccc(O)c(C(=O)c2cc(C#N)c(=O)n(-c3nccs3)c2)c1 | -4% | . | 12µM* | 14% | 11% | 45
C[C@@H]1C(=O)O[C@H]2CC34[C@H]5C[C@@H](C(C)(C)C)C36[C@H](OC(=O)[C@@H]6O)O[C@@]4(C(=O)O5)[C@]21O (some centres undefined) | 0% | . | . | . | . | .
Cc1ccc(Cl)cc1N1CCN(C(=O)c2ccc3c(Cl)c4c(nc3c2)CCCC4)CC1 | -4% | i | . | . | 4% | .
CCCc1cc(=O)oc2cc(C)cc(OCC(=O)Nc3cccnc3)c12 | -16% | i | 12% | 23µM* | 1% | ?
N#CC1=C(SCc2ccccc2)NC(=O)CC1c1ccc(O)cc1 (centres undefined) | -9% | i | -4% | -2% | 2%[38.3 µM] | -3
O=C(CSc1ccc2ccccc2n1)NC1CC1 | 14% | i | 4% | -6% | 6% | -3
COc1ccc2c(-c3ccccc3)cc(SCC(=O)NC(N)=O)nc2c1 | . | ? | 5.8µM* | -38% | 2% | 17
SMILES | ATXN2 expr inh | S2 tox | MCF10A rerep | SW480 rereplic | PINK1 modulator | IL1B secr inh
CCc1nc2ccc(C(=O)Nc3cccc(NS(C)(=O)=O)c3)cn2c1N(C)C(=O)c1cccc(OC)c1 | 9% | i | . | . | 0% | -78*
CCOC(=O)c1[nH]c(C)c(C(=O)Nc2ccc(C)c(Cl)c2)c1C | 0% | ? | 21µM* | ? | 8%[38.3 µM] | 0
COC(=O)c1ccccc1NC(=O)c1cccc(COc2ccccc2Cl)c1 | -36% | i | 2.6µM* | ? | 6% | -7
CC[n+]1c(/C=C2\Sc3ccccc3N2C)ccc2cccc(C)c21 | ? | ? | -6% | -10% | 0% | -100*
CCc1nnc(NS(=O)(=O)c2ccc(N/C=C\C(=O)c3ccc4ccccc4c3)cc2)s1 | 2% | i | 23µM* | 14% | 4% | 16
Cc1oc(-c2ccc(Cl)cc2)nc1CN1CCCC(C(=O)NCc2ccco2)C1 (centres undefined) | ? | ? | -1% | 7% | -1% | -51*
CC(=O)Nc1ccc(S(=O)(=O)NC2=C(N3CCN(C)CC3)C(=O)c3ccccc3C2=O)cc1 | . | 14µM* | 22% | ? | -1% | 17
CCC(=O)N[C@@H]1c2ccccc2C2(CCN(Cc3cnc(N(C)C)s3)CC2)[C@H]1OC | . | i | . | . | -1% | .
Cc1ccc(Cl)cc1N1CCN(C(=O)CCCn2c(=O)[nH]c3ccc(Br)cc3c2=O)CC1 | ? | ? | . | . | 2% | .
Cc1nc(S(=O)(=O)N2CCN(c3cccc(Cl)c3)CC2)cn1C | -5% | i | . | . | 3% | .
OC1(c2cccnc2)CCN(Cc2ccc3c(c2)CN(Cc2ccc4nsnc4c2)CCO3)CC1 | . | i | . | . | -1% | .
CCCCn1c(N)c(S(=O)(=O)c2ccc(C)cc2)c2nc3ccccc3nc21 | ? | i | 3.7µM* | 0.65µM* | 16% | -81*
Cc1ccc(C)c(CNC(=O)C2CCCCN2S(=O)(=O)c2ccc(F)cc2)c1 (centres undefined) | -23% | i | . | . | 2% | .
CCOc1ccc(CCNC(=O)c2nn(C)c3c2CSc2ccccc2-3)cc1 | . | . | . | . | 2% | .
C=CCn1c(O)c(C2=c3ccccc3=NC2=O)sc1=Nc1ccc(O)cc1 | ? | . | ? | -10% | -2% | -50*
CCN1CCN(C(CC(C)C)c2nnnn2CS(=O)(=O)c2ccc(C)cc2)CC1 (centres undefined) | -2%[11.3 µM] | . | -1% | 2% | 0% | -73*
